# Screen size: about 71,000 compounds; about 1,300 (1.8%) were called active. The full list was thinned out, with actives kept by preference. Unmarked numbers belong to inactive results. Calls follow the shape of the full dose curve.
# Biological target: Beta-lactamase (Escherichia coli (strain K12)) (UniProt P00811)
# Assay: Promiscuous and Specific Inhibitors of AmpC Beta-Lactamase (assay without detergent); as to activity change, negative = inhibition: % of control where 0% means no effect
# Details: AmpC nitrocefin hydrolysis, absorbance 480 nm, no detergent; series mostly up to 28.7 µM; activity change, negative = inhibition: at the top concentration
# Procedure: NIH Molecular Libraries Screening Centers Network [MLSCN]
# NIH Chemical Genomics Center [NCGC]
# PI Name: Shoichet, Brian K.
# This aggregation profiling approach exploits the sensitivity of aggregate formation to detergent. Inhibition of b-lactamase is measured in the presence and absence of 0.01% Triton X-100. See Pubchem assay "Promiscuous and Specific Inhibitors of AmpC Beta-Lactamase (assay with detergent)" for related screen. Compounds that inhibit only in the absence of detergent are considered likely promiscuous aggregators.
# A screen of 1,030 compounds was performed in Brian Shoichet's lab in 96-well format. AmpC activity was measured by following the absorbance at 480 nm. Nitrocefin is a chromogenic substrate: while nitrocefin is yellow (lmax 390 nm), the product of its hydrolysis is red (lmax 486 nm, 17,000 M-1). AmpC beta lactamase was provided by Brian Shoichet and Brian Feng, UCSF.
# NCGC Assay Protocol Summary:
# 20 mM phosphate buffer, pH 7.0
# Triton X-100: No Detergent screen: 0.0001%, Detergent screen: 0.01%.
# Buffer in columns 3 and 4 as negative control (no enzyme).
# 5.3 nM AmpC in columns 1, 2, 5-48. Titration of UCSF compound 9 control (from 10 mM, then 1:2) pin-transferred to column 2. Column 1 is neutral (100% activity).
# Six uL of reagents were dispensed to 1536-well Greiner black clear bottom plates. Compounds and controls (23 nL) were transferred via Kalypsys PinTool. The plates were incubated for 15 min at room temperature, and then 2 uL of 800 uM solution of nitrocefin was added to start the reaction. The plates were immediately transferred to and read every 20 seconds for 4 min on ViewLux (Perkin-Elmer) High-throughput CCD imager using 480 nm absorbance protocol. During dispense, reagent bottles were kept submerged into 4 deg C water bath.
# Keywords: NIH Roadmap, MLSCN, MLI, MLSMR, qHTS, NCGC, AmpC Beta-Lactamase, Aggregation.
# Potency is read from the fitted curve at half-maximal effect.
# Sequence of Beta-lactamase (Escherichia coli (strain K12)) (P00811 whole entry, looked up): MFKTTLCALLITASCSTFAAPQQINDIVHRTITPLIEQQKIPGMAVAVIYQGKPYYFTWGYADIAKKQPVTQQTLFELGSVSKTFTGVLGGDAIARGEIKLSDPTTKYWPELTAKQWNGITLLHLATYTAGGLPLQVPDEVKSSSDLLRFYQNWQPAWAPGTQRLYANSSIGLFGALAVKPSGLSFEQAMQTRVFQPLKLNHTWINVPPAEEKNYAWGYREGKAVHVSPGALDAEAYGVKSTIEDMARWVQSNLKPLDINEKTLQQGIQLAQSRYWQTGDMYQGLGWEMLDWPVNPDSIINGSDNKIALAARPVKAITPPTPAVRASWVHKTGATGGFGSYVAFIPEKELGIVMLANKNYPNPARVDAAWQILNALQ
SMILES,"activity change, negative = inhibition [%]",Potency
O=C(Nc1nc2ccc(S(=O)(=O)N3CCCC3)cc2s1)C1CCCO1 (stereo unspecified),8.8,–
CCCc1nnc(NC(=O)CN2C(=O)c3ccccc3S2(=O)=O)s1,-10.1,–
COc1ccc(C2CC(c3ccccc3)Nc3ncnn32)cc1 (stereo unspecified),–,3.98 µM [single pt active] (active)
COc1cccc(Nc2nnc(SCC(=O)N3CC(C)OC(C)C3)s2)c1 (stereo unspecified),21,–
O=C(NC1CCCCC1)n1c(=O)oc2cc(S(=O)(=O)N3CCCCC3)ccc21,-14.2,–
CCOc1ccccc1N=C1NC(=O)CS1,-3.3,–
N#C/C(=C1\CCCN1)c1nc(-c2ccccc2)cs1,1.9,–
FC(F)Oc1ccccc1C1CC(c2ccc(Br)s2)Nc2ncnn21 (stereo unspecified),66.8,–
CCOC(=O)N1CCC(C(N)=O)CC1,-4.6,–
CCOc1ccc(C(C)C)cc1S(=O)(=O)n1nc(C)cc1C,36.2,–
CC(C)(Cc1c[nH]c2ccc(Cl)cc12)NCCOc1ccccc1OCC1CC1,–,20 µM [single pt active] (active)
CC(C)(C)c1cc(C(=O)NCc2cccnc2)ccn1,2.5,–
CCOC(=O)Cc1csc(NC(=O)CSc2nc(C)cc(=O)[nH]2)n1,-14.8,–
Oc1ccc(O)c2c(O)cccc12,–,0.631 µM (active)
O=C1CN(C(=O)COC(=O)C2CC(=O)N(Cc3ccco3)C2)c2ccccc2N1 (stereo unspecified),6,–
Cn1nc(-c2ccc(Cl)cc2)c2cc(C(=O)NCc3ccco3)sc21,–,3.16 µM (active)
CCOC(=O)c1sc(=S)n(-c2cccc(OC)c2)c1N,4.7,–
O=C(NCc1ccc2c(c1)OCO2)c1cc2c(s1)CS(=O)(=O)C2,–,12.6 µM [single pt active] (active)
O=C(O)c1c(Br)c(Br)c(Br)c(Br)c1C1c2ccc(O)cc2Oc2cc(O)ccc21,–,0.158 µM (active)
CCOC(=O)N1CCN(C(=O)c2cc3c(ccc4ccccc43)oc2=O)CC1,42.4,–
CCn1c(=O)cc(OCC(=O)NCCCN2CCN(c3cccc(Cl)c3)CC2)c2ccccc21,159,–
COC(=O)N1CCC[C@@]2(CCN(C(=O)NC(C)C)C2)C1,22.8,–
NC(=O)c1ccc(OC[C@H](O)CN2CC=C(c3ccc(F)cc3)CC2)cc1,3.7,–
COc1ccc(Cc2nnc(NS(=O)(=O)Cc3ccccc3)s2)cc1,-14.8,–
COc1ccc(CCn2nnnc2C(c2ccccc2)N2CCN(C)CC2)cc1OC (stereo unspecified),15.3,–
COc1ccc(C(=O)Nc2nncs2)c(OC)c1,–,3.98 µM [single pt active] (active)

SMILES,"activity change, negative = inhibition [%]",Potency
CCOc1ccc(Cn2nnc(C(=O)Nc3ccc(OC)cc3OC)c2N)cc1,–,inactive
COc1ccc2[nH]cc(CCNc3nc(-c4cccc(NS(C)(=O)=O)c4)nc4ccccc34)c2c1,-19.8,–
COc1ccc(CCN(C)CCN2C(=O)c3ccccc3C2=O)cc1OC,9.6,–
O=C(O)CCCC(=O)Nc1ccccc1-n1ccnc1,-22.6,–
COc1ccc(-c2nc(CS(=O)CC(=O)N3CCC4(CC3)OCCO4)c(C)o2)cc1 (stereo unspecified),41.7,–
Cc1ccc(SCc2cc(=O)[nH]c(N3CCCCC3)n2)cc1,10.2,–
C=CCOC(=O)COCCC(C)C,-14.9,–
CCOc1ccc(N(CC(=O)OC)S(=O)(=O)c2c(C)noc2C)cc1,53.8,–
COc1cc2c(cc1OC)C(c1ccncc1)CC(=O)N2 (stereo unspecified),-5.8,–
Cc1nc2ccc(S(=O)(=O)NCC(=O)O)cc2s1,-4.4,–
Cc1nc2ccc(S(=O)(=O)NCC(=O)NCCN3CCCCC3C)cc2s1 (stereo unspecified),5.5,–
N#Cc1ccccc1-n1c(N)c(C(=O)N2CCCC2)sc1=S,22.4,–
CNC(=O)CSc1nnnn1-c1ccc(C)cc1C,-5.2,–
CCOc1ccc(NC(=O)CCC(=O)n2nc(C)cc2C)cc1,-5.6,–
CC(C)(C)NC(=O)NC(=O)COC(=O)Cn1c(C(F)(F)F)nc2ccccc21,24,–
Cc1ccc(NC(=O)CS(=O)CC(=O)N(c2ccccc2)C(C)C(=O)NC2CCCC2)cc1 (stereo unspecified),76.9,–
CCN1CCN(Cc2c(O)ccc3c(=O)c(-c4ccc(OC)c(OC)c4)c(C(F)(F)F)oc23)CC1,51.9,–
Cc1ccc(S(=O)(=O)N2CC(=O)Nc3ccccc32)cc1C,2.2,–
COc1ccc(Cl)cc1NC(=O)c1oc(C)nc1C,22.7,–
Cc1ccc(C2CC(c3cccc(C)c3)n3nc(N)nc3N2)cc1 (stereo unspecified),–,3.98 µM [single pt active] (active)
Cc1ccc2nc(NC(=O)C3CCN(S(=O)(=O)c4ccc5c(c4)oc(=O)n5C)CC3)sc2c1,–,3.98 µM [single pt active] (active)
CCOC(=O)Cc1csc(NC(=O)CN(C)S(=O)(=O)c2ccc3c(c2)CCC(=O)N3)n1,–,3.98 µM [single pt active] (active)
CC(=O)Nc1ccn(Cc2c(F)cccc2Cl)n1,-7,–
CCOC(=O)N1CCN(C(=O)CSc2ccc(Cl)cc2)CC1,33.7,–
CC1=CC(C)(C)N(C(=O)CSc2nccn2C)c2cc(C)ccc21,45.9,–

# — PubChem BioAssay AID585 (National Center for Advancing Translational Sciences (NCATS), 2007)
